# Source: the supplement of paper PMC3334620
# Whole data set: some 33,000 sequences, median “E-score (-0.5 to 0.5)” near -0.035, cut for the highest 2% near 0.35. Only a selection was taken, and the highest values are over-represented in it overall.
# Molecular target: T1, Pdr3 (UniProt P33200)
# T1 sequence: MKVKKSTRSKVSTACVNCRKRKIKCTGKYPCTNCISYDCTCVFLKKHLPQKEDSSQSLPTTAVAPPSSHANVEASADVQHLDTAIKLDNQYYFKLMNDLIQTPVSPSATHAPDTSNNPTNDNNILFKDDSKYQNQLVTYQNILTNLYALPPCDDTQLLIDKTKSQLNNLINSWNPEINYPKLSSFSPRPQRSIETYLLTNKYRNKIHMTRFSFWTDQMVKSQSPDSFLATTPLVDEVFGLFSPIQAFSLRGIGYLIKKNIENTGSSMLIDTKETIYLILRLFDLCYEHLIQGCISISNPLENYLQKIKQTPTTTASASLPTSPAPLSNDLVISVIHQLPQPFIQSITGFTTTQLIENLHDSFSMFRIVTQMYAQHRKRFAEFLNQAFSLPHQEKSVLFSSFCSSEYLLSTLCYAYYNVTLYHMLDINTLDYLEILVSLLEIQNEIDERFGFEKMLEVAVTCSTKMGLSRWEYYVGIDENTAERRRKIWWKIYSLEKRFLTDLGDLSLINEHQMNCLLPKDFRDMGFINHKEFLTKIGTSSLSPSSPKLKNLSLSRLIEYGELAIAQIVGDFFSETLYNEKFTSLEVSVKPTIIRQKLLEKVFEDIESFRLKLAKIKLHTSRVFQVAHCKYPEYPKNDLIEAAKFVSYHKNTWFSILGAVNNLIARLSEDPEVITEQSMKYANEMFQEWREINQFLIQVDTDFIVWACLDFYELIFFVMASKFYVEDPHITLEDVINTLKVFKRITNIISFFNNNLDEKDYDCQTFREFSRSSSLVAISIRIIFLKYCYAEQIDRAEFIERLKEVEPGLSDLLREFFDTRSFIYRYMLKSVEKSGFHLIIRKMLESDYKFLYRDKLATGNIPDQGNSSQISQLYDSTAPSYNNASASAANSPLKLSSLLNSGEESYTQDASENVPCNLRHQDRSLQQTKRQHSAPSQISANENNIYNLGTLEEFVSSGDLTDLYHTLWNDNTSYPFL
# Assay: PBM E-score (8-mer binding enrichment) (E-score (-0.5 to 0.5)); higher = stronger / more preferred TF binding
# Settings: protein concentration: 200 nM; construct: GST-full length
# Method: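 Universal 'all 10-mer' protein binding microarrays (Agilent AMADID 015681) probed with GST-tagged S. cerevisiae TFs (full-length or DBD) made by in vitro transcription/translation (PURExpress), about 100-200 nM. Bound TF was detected with fluorescent anti-GST. Each ungapped 8-mer (which stands for itself and its reverse complement) is scored by the PBM enrichment score (E-score), a modified Wilcoxon-Mann-Whitney statistic from -0.5 to +0.5, computed with the Universal PBM Analysis Suite. Scale: above 0.35 generally sequence-specific binding.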
row,Sequence,PBM E-score
1,GGTCAAAC,0.0507
2,AGGAAAGA,-0.167
3,CGCCGGGC,0.308
4,CCGGCACG,0.279
5,CGTTCCTA,-0.0878
6,CAACCGGG,0.129
7,AAGCCGGC,0.366
8,AACGGACT,0.0833
9,AGCCGGAT,0.391
10,AGCCTTTC,-0.167
11,CATCCCGC,0.315
12,GGAACCGA,0.406
13,CCAACGGG,0.213
14,ATAAGCAG,-0.127
15,AGAGCGAC,-0.135
16,CCGGGTCA,0.349
17,TACCCGTA,0.0329
18,ATCCCAGA,-0.204
19,GGGGAATA,0.121
20,CCGATCCG,0.371
21,CCCGGCAG,0.303
22,AGGCTACT,-0.167

row,Sequence,PBM E-score
1,CTACCGGC,-0.0343
2,ACACTAGT,-0.167
3,GATCCGTA,0.336
4,GTTCAAAC,-0.0193
5,CACCCGAG,0.204
6,ATCCCCGA,0.303
7,AATTTGCT,-0.114
8,AACCCGCA,0.18
9,GCCGCCGA,0.292
10,CTCGGATA,0.273
11,CGGACGAC,0.196
12,ACACCCGG,0.291
13,ATGCGCAT,0.165
14,ACGCGCGC,0.238
15,AACAGATC,-0.0307
16,AATCAACT,0.0921
17,CGGAAAGC,0.415
18,CTGGAATA,0.08
19,ACTATGTA,-0.181
20,AGATCACC,0.0531
21,CCGGGAGA,0.369
22,AGCCCGGG,0.383

row,Sequence,PBM E-score
1,CCACCATA,0.0173
2,CCGGACGG,0.396
3,TACCCGGA,0.381
4,CGGCGGAC,0.289
5,CCGAGCAC,0.122
6,ACTTCCAC,0.0382
7,TACCTAGA,-0.195
8,GTTTTAGA,-0.0726
9,AACGCAAT,0.115
10,AACCCCGG,0.312
11,ACTTGCTG,-0.278
12,ACTGAGCG,-0.185
13,CACCCGGC,0.234
14,GCAACGTA,-0.192
15,ACCACGGA,0.377
16,ACTTCCAA,-0.127
17,CTCCGGTC,0.328
18,TCCATGGA,0.423
19,ACCCAGAG,-0.132
20,ACCCGGGG,0.357
21,CAATCCCA,-0.105
22,GTAACGCA,0.0163

row,Sequence,PBM E-score
1,CCTGTAGC,-0.282
2,CAAACCGA,-0.0979
3,GGGCGTAC,-0.00965
4,CCGCCCCG,0.435
5,GTCGGACA,0.218
6,CGGTTGGC,0.161
7,CAACCCGG,0.293
8,CGTTAGAG,-0.0371
9,CGGAGCAC,0.297
10,CGCGGGGA,0.393
11,CGGCAGCA,0.109
12,CACTAGCG,-0.0368
13,CCTGCAGA,-0.0209
14,GAGGTCAC,-0.0512
15,AGATCCCC,0.015
16,AGTGCGGG,0.185
17,CAGTTCCA,-0.0348
18,AGTACTGG,-0.222
19,CCCGCGCC,0.265
20,CTACCGGA,0.335
